Screening results: PubChem, National Center for Advancing Translational Sciences (NCATS)
FLuc modulator: qHTS profiling assay for firefly luciferase inhibitor/activator using purifed enzyme and Km concentrations of substrates (counterscreen for miR-21 project); Luciferin 4-monooxygenase (Photinus pyralis), P08659; purified FLuc, Km substrates, luminescence inhibition; Potency, µM (doses to about 57.5 µM), for the others: at the highest dose activity change, negative = inhibition, actives largely listed as inhibitors; 6.9% of 360,000 active;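 also: plate controls were vehicle for no effect and reference inhibitor for full effect; nearly all actives have a fitted effect of over 55% in size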
Target sequence (P08659 whole entry, looked up): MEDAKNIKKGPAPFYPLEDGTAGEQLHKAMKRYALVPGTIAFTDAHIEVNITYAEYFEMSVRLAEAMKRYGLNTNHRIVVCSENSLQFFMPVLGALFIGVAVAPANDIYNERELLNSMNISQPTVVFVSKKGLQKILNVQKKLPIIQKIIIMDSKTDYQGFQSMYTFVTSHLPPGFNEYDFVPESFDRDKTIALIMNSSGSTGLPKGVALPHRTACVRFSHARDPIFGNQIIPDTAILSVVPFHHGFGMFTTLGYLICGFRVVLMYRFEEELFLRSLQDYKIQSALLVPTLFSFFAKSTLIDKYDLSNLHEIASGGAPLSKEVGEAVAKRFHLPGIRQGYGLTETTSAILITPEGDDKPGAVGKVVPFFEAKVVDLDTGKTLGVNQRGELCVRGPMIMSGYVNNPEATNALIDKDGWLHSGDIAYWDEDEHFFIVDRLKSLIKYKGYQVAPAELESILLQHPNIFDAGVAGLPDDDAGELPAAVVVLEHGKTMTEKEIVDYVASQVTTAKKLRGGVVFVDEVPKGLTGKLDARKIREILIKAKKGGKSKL
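Purified P. pyralis luciferase (10nM final) with 10uM D-luciferin and 10uM ATP (Km levels) in 50mM Tris acetate pH 7.5, 10mM Mg acetate, 0.01% Tween-20, 0.05% BSA; qHTS 6-point titration, ~60 µM downward; luminescence read.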
SMN2 splice enh: qHTS Assay for Enhancers of SMN2 Splice Variant Expression; Potency, µM (highest dose often 46.1 µM), inactives show top-dose activity change, positive = activation, hits mostly activators; 2.8% of 210,000 active; HEK293 SMN2-luciferase splicing reporter, luminescence, 30-36 h; also: % of control where 0% means no effect; nearly all actives have a fitted effect of over 55% in size
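qHTS luciferase splicing reporter: luminescence rises when SMN2 exon 7 is included in transfected HEK293 cells. Compound exposure lasted 30-36 h at 37C, with 4.5 mM final sodium butyrate as control, followed by a ONE-Glo read.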
Rab9 promoter act: qHTS Assay for Rab9 Promoter Activators | Huh7 Rab9 promoter-luciferase reporter, luminescence, 24 h | Potency, µM (doses to about 9.22 µM), without a hit: top-dose activation, negative = inhibition, usual class: activators | 2.8% of 320,000 active; also: % of control where 0% means no effect; nearly all actives have a fitted effect of over 60% in size
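Promoter activation is measured as luciferase luminescence in Huh7 cells stably transfected with a Rab9 promoter–luciferase construct, following 24 h compound exposure at 37 °C and 10 min reagent incubation at ambient temperature.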
NPC1 prom act: qHTS Assay for NPC1 Promoter Activators; Huh7 NPC1 promoter luciferase reporter, 24 h; Potency, µM (top dose mostly 9.22 µM), for inactives: at the top dose activation, actives largely listed as activators; 2.4% of 320,000 active; also: % of control where 0% means no effect; nearly all actives have a fitted effect of over 60% in size
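Luminescence from an NPC1 promoter-driven luciferase reporter in stably transfected Huh7 cells was measured after 24 h compound treatment at 37 °C, followed by 10 min ambient incubation with luciferase detection reagent.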
ELG1 genotoxic: qHTS screen for small molecules that induce genotoxicity in human embryonic kidney (HEK293T) cells expressing luciferase-tagged ELG1. AID 504466, 2011. 1.3% of 330,000 active. Potency, µM (highest dose often 46 µM), for inactives: at the top dose activity change, positive = activation, hits mostly activators. HEK293T ELG1-luciferase reporter, luminescence, 16 h; also: % of control where 0% means no effect; nearly all actives have a fitted effect of over 60% in size
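Screening used a luciferase reporter fused to human ELG1 in HEK293T cells. Luminescence was read on a CCD plate imager after 16 hr exposure and 30 min ONE-Glo incubation.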
ELG1 DNA repair: qHTS screen for small molecules that inhibit ELG1-dependent DNA repair in human embryonic kidney (HEK293T) cells expressing luciferase-tagged ELG1 | HEK293T ELG1-luciferase reporter, luminescence, 16 h; DNA damage induced by 5-fluorouridine | Potency, µM (top dose mostly 46.1 µM), for the others: top-dose activity change, negative = inhibition, usual class: inhibitors | 2.3% of 330,000 active | AID 504467, 2011; also: % is scaled to controls: 0 for no effect and ±100 for the full control effect; nearly all actives have a fitted effect of over 55% in size
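HEK293T cells expressing luciferase-tagged ELG1 (2,000/well) received 5-Fluorouridine plus compound or DMSO for 16 hr at 37 °C. Luciferase was read by ONE-Glo luminescence after 30 min at room temperature.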
Numbers without * were called inactive; ? = inconclusive; · = not tested or not shown; [ ] = dose if it differs, or a comment. Most compounds without a hit are left out; they make up all but 9.2% or so of the library. Calls follow the shape of the dose curve; as a rule, active = well fitted curve in the direction sought with a large enough effect; inconclusive = small, poorly fitted or top-dose-only effect, or another doubt; inactive = no such curve, though single readings can be large; an effect the other way counts as inactive or inconclusive. Potency is read from the fitted curve at half-maximal effect.

SMILES | FLuc modulator | SMN2 splice enh | Rab9 promoter act | NPC1 prom act | ELG1 genotoxic | ELG1 DNA repair
COc1ccccc1N(Cc1ccccc1)S(=O)(=O)c1cccc(C(=O)Nc2cc(C)ccn2)c1 | 0.67µM* | · | ? | ? | ? | ?
COc1ccc(-c2cc(COc3ccccc3)on2)cc1 | 11µM* | ? | 4µM* | ? | ? | ?
CC1CN(C2=NC(=O)/C(=C3/C(=O)N(Cc4ccc(F)cc4)c4ccccc43)S2)CC(C)O1 (stereo not given) | ? | · | 2% | -4% | -3% | 12µM*
O=C(COc1ccc(Cl)cc1)Nc1sc2c(c1C(=O)Nc1cccc(Cl)c1)CCCC2 | ? | -11% | · | · | · | ·
COc1ccc(/C=C/c2nnc(NC(=O)COc3ccc(C)cc3)s2)cc1 | -1% | 5µM* | 3% | 21% | 10% | 25%
C=Cc1ccccc1Cl | · | -1% | · | · | · | ·
O=C(Nc1nc2ccccc2[nH]1)C1CCN(C(=O)c2ccc(F)cc2)CC1 | -14% | · | -1% | -4% | -2% | 14%
COc1cccc(/C=N/n2c(-c3ccco3)nc3ccccc3c2=O)c1 | 13µM* | 0.79µM* | 0.56µM* | 0.4µM* | 2% | 18µM*
NCc1ccc(C(=O)O)cc1 | · | -10%[9.22 µM] | · | · | · | ·
COc1ccc(-n2nc(C(=O)NCC(=O)NCC3COc4ccccc4O3)c3ccccc3c2=O)cc1OC (stereo not given) | -6% | -11% | 1% | -6% | -14% | 9.2µM*
CCc1nnc(NC(=O)CSc2nc(C)c3c(c2C#N)CCCC3)s1 | 8.5µM* | · | ? | ? | 7% | ?
COCCCNC(=O)COc1cc2c(c3oc(=O)c(C)c(C)c13)CCC(C)(C)O2 | -3% | · | ? | -4% | -1% | 0%
CCOc1ccc(CC(=O)NC2CC(=O)N(c3ccc4c(c3)OCCO4)C2)cc1 (stereo not given) | -5% | · | · | · | · | ·
CCOC(=O)Cc1csc(NC(=S)NC(=O)c2ccc(C)cc2)n1 | 12µM* | · | -18% | -13% | 2% | ?
Cn1c(-c2ccc(N)cc2)nc2ccccc21 | 19µM* | · | 4µM* | ? | ? | ?
CCCCOC(=O)c1ccc(NC(=O)c2cc(Cl)c(Cl)cc2C(=O)O)cc1 | 21µM* | · | -7% | 0% | 4% | 5%
Cn1c(NC(=O)CCC2CCCCC2)cc(=O)n(C)c1=O | 5.4µM* | 11µM* | 1.4µM* | 4µM* | 3.3µM* | ?
Nc1nonc1-n1nnc(C(=O)N/N=C/c2ccccc2Cl)c1CN1CCOCC1 | -4% | · | -7% | -3% | -2% | 3%
COc1ccc(NC(=O)CN(C)C(=O)CCCN2C(=O)c3cccc4cccc(c34)C2=O)cc1 | ? | · | 12% | 1% | 1% | -21%
Cc1ccc([N+](=O)[O-])cc1NC(=O)CCCOc1ccccc1 | 4% | -2% | -8% | -9% | -2% | -14%
CCN(CC)c1ccc2cc(-c3nc(-c4cc(OC)c(OC)c(OC)c4)no3)c(=O)oc2c1 | -6% | · | · | · | · | ·
CC(=O)Cc1nsc(NC(=O)c2ccc(-c3cccc(Cl)c3)o2)n1 | 11µM* | 20% | 0% | 2% | -2% | -28%
O=S1(=O)CCN(Cc2ccccn2)CC1 | 4% | -15%[9.22 µM] | -3% | -2% | 0% | 0%
CCC(C)NC(=O)C1CC(=O)N(CCc2ccc(F)cc2)C1 (stereo not given) | -1% | · | -1% | 0% | 0% | -1%
CCOC(=O)c1noc2ncnc(N(CCC(=O)OC)c3ccccc3)c12 | -14% | · | · | · | · | ·
COc1cccc(NC(=O)C2CCN(c3nc4ccccc4nc3C(F)(F)F)CC2)c1 | -1% | · | · | · | · | ·
Cc1ccc(-c2csc3nc(-c4ccncc4)[nH]c(=O)c23)cc1 | -16% | · | -25% | -17% | 1% | 16%
COC(=O)c1c(NC(=O)c2c(OC)cccc2OC)sc2c1CCCC2 | ? | 4% | · | · | · | ·
